# Sampled rows, rich in hits. Any-hit rate of the full collection: about 0.7%.
# PINK1 expr mod = A Quantitative High throughput Screen to Identify Chemical Modulators of PINK1 Expression. PINK1 immunofluorescence, high-content cytometry, 24 h. Potency, µM (doses to about 76.6 µM), for the others: at the highest dose activation (PINK1 increase), usual class: activators. 410,000 tested, 0.2% active. AID 624263, 2012; active = well fitted activation curve with a large enough effect; inconclusive = small, poorly fitted or top-dose-only effect; cell line not stated here; also: % of control where 0% means no effect; nearly all actives have a fitted effect of over 65% in size
#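 Compound titrations (5 concentrations, 24 h) on a stable cell line; DMSO and CCCP controls. Endpoint: fixed-cell PINK1 immunofluorescence with mitochondrial, cell and nuclear markers, scanned by microplate cytometer.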
# Vif-A3F inh = qHTS for Inhibitors of Vif-A3F Interactions: qHTS | 390,000 tested, 0.2% active | HeLa A3F-eYFP + Vif (tagged APOBEC3F with the HIV-1 protein that degrades it), YFP fluorescence increase | Potency, µM (doses to about 46.1 µM), without a hit: top-dose activity, negative = active | AID 602313, 2012; also: % of control where 0% means no effect; nearly all actives have a fitted effect of over 65% in size
#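 HeLa cells stably expressing A3F-eYFP plus Vif, plated and incubated overnight at 37 deg C, then exposed to compounds overnight at 37 deg C. Blocked degradation read as raised yellow fluorescence (Ex 488/Em 500-530).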
# GLS inhibitor = qHTS for Inhibitors of Glutaminase (GLS); Glutaminase kidney isoform, mitochondrial (Homo sapiens), O94925; GLS enzymatic activity, qHTS titration; Potency, µM (highest dose often 45.5 µM), inactives show at the top dose activity change, negative = inhibition, actives largely listed as inhibitors; 410,000 tested, 0.21% active; AID 624170, 2012; also: % is scaled to controls: 0 for no effect and ±100 for the full control effect
# Target sequence (O94925 whole entry, looked up, canonical isoform): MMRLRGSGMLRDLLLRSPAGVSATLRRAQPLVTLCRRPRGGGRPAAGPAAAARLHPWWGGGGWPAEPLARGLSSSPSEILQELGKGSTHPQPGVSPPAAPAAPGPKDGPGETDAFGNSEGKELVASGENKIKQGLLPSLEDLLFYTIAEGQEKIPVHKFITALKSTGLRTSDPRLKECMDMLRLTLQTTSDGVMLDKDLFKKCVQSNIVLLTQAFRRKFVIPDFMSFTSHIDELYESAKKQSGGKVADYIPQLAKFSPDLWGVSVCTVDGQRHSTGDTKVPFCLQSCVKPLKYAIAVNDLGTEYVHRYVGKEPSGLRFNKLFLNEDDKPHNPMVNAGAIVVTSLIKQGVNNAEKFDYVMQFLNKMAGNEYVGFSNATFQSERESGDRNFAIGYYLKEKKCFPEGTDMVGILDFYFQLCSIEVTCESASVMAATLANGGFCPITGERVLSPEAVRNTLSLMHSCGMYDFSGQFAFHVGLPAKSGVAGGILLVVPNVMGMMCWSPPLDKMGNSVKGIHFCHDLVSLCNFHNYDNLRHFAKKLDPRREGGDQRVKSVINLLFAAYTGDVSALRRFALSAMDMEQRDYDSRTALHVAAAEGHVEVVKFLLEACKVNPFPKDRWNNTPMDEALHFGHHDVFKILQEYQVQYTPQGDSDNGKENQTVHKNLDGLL
#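 Read-out is an Amplex red fluorescence increase coupled through glutamate oxidase and HRP, measured before and after 30 min room-temperature incubation. hKGA is in 45 mM KH2PO4 (pH 8.2) with 0.02% Tween-20; glutamine added as 1mM solution.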
# Vif-A3G inh = qHTS for Inhibitors of Vif-A3G Interactions: qHTS | DNA dC->dU-editing enzyme APOBEC-3G (Homo sapiens), Q9HC16 | HeLa A3G-eYFP + Vif (tagged APOBEC3G with the HIV-1 protein that degrades it), YFP fluorescence, overnight | 410,000 tested, 0.076% active | Potency, µM (series often up to 46.1 µM), for inactives: top-dose activity, negative = active, most hits filed as inhibitors; also: % is scaled to controls: 0 for no effect and ±100 for the full control effect; nearly all actives have a fitted effect of over 60% in size
#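 HeLa cells stably expressing Vif and C-terminally eYFP-tagged A3G, seeded overnight at 37 deg C, then exposed to compound by pintool overnight at 37 deg C. Rise in yellow fluorescence (Ex 488/Em 500-530, Acumen) marks blocked Vif-driven A3G degradation.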
# Epigenetic derep = Quantitative High-Throughput Screen for Regulators of Epigenetic Control | murine LDR cells, GFP reporter derepression, 30 h | Potency, µM (doses to about 53.9 µM), for inactives: at the highest dose GFP activation, most hits filed as activators | 280,000 tested, 0.2% active | AID 1865, 2009; also: % of control where 0% means no effect; nearly all actives have a fitted effect of over 60% in size
#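 Derepression of a silenced CMV-GFP reporter in murine LDR cells is scored by enumerating GFP-positive cells with a laser-scanning microplate cytometer after 30 hours of treatment at 37 C.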
# Starred values were filed as active, the others as inactive; ? = inconclusive; nt = no result given; ! = not confirmed by another sample. Unless noted, calls follow the shape of the dose curve; as a rule, active = well fitted curve in the direction sought with a large enough effect; inconclusive = small, poorly fitted or top-dose-only effect, or another doubt; inactive = no such curve, though single readings can be large; an effect the other way counts as inactive or inconclusive. Potency is read from the fitted curve at half-maximal effect.
SMILES,PINK1 expr mod,Vif-A3F inh,GLS inhibitor,Vif-A3G inh,Epigenetic derep
COc1ccc2[nH]c(C(=O)N/N=C/c3ccc(OC)c(O)c3)cc2c1,6.2%,0.7%,-22.4%,2.51µM*,nt
COc1cccc(-c2ccnc(-n3ncc(C(=O)NCC(C)(C)CN(C)C)c3C)n2)c1,0.2%,nt,nt,nt,nt
Cc1ccccc1NCc1ccc(O)c2ncccc12,11.2µM*,-11.7%,2.7%,-0.1%,?
CSCC[C@H](NC(=O)[C@H](Cc1ccccc1)n1c(=O)[nH]c2ccccc2c1=O)C(=O)N1CCC[C@@H]1C(=O)O,-0.5%,-1.5%,0.1%,10µM*,nt
N#C/C(N=Nc1ccccc1O)=N\Nc1ccccc1O,?,11.2µM*,31.7%,?,nt
NC(=O)N/N=C/c1ccc(-c2ccc([N+](=O)[O-])cc2)o1,0.7%,4.9%,7.6%,1.7%,-3.1%
COCc1ccc(C(=O)N2CCOc3ccc(CN4CCN(c5ccc(F)cc5)CC4)cc3C2)o1,-0.1%,nt,nt,nt,nt
Cc1cc2nc(SCCOC(=O)Nc3ccccc3)nc(C)c2cc1C,-2.2%,0.4%,-1.1%,0.3%,-2.5%
O=C(NC(=S)Nc1ccc(F)c(Cl)c1)C1CC1,3.7%,-18.9%,19.9%,-0.3%,nt
O=C(N/N=C(\CC(=O)c1cccs1)C(F)(F)F)c1ccncc1,-1.2%,-2.2%,-23.7%,-0.3%,1.6%
COC1C(CO)OC(n2c3c(Cl)cccc3c3c4c(c5c6cccc(Cl)c6[nH]c5c32)C(=O)NC4=O)C(O)C1O (stereo not drawn),39.8µM*,?,-6.2%,?,nt
CCN(CC(=O)Nc1ccccc1SC)Cc1nc2ccccc2c(=O)[nH]1,2.7%,?,-0.4%,-5.2%,?
CCCCC(=O)Nc1ccc(C2C(=O)c3ccccc3C2=O)cc1,-2.0%,9.6%,17.8µM*,0.3%,nt
C[C@H]1NCc2cc(-c3ccc4c(=O)c(C(=O)O)cn(C5CC5)c4c3OC(F)F)ccc21,nt,nt,12.6µM*,nt,nt
COC1=C(Nc2ccc(OC)cc2)C(=O)c2ccccc2C1=O,?,-1.4%,1.9%,-26.4%,-0.9%
CCc1ccc(Nc2nnc(-c3cc4cc(OC)ccc4oc3=O)s2)cc1,1.8%,0.3%,-12.2%,2.2%,15.8µM*
CCOC(=O)/C(C#N)=C/c1ccc(-c2ccsc2C(=O)OC)o1,25.1µM*,?,7.1%,0.6%,0.0%
Cc1cc(C)n2nc(C(=O)NCC3Cc4cccc(-c5ccc(S(C)(=O)=O)cc5)c4O3)cc2n1 (stereo not drawn),1.9%,nt,nt,nt,nt
CCN1CCCC1CNC(=O)c1cnn(-c2nccc(-c3cccs3)n2)c1C1CC1 (stereo not drawn),1.6%,nt,nt,nt,nt
COC(=O)c1sccc1S(=O)(=O)N1CCC(n2c(CC3CCCC3)nc3cccnc32)CC1,2.1%,nt,nt,nt,nt
CCOc1ccc(NC(=O)/C(C#N)=C\c2ccc(N3CCCC3)c(C)c2)cc1,?,11.2µM*,-17.1%,?,nt
COc1ccccc1-c1ccc(C(=O)N(C)CC2COCCO2)c(N2CCN(c3ccccc3F)CC2)n1 (stereo not drawn),-0.1%,nt,nt,nt,nt
CCc1sc(C(C2C(=O)CC(C)(C)CC2=O)C2C(=O)CC(C)(C)CC2=O)cc1[N+](=O)[O-],-2.0%,-4.2%,7.08µM*,-1.2%,1.1%
Cc1cc(-c2ccnc(-n3ncc(C(=O)NCC4COCCO4)c3C3CC3)n2)c(C)s1 (stereo not drawn),4.1%,nt,nt,nt,nt
Nc1c(C(=O)Nc2ccc(S(=O)(=O)N3CCCC3)cc2)sc2nc3cc4c(cc3cc12)CCC4,?,10µM*,4.1%,12.6µM*,3.55µM*
COc1ccc(C(=O)c2sc(Nc3ccccc3)c(C(=O)Nc3ccc(OC)c(OC)c3)c2N)cc1,?,-1.0%,18.5%,-4.3%,2.9%
COC1=C(Nc2ccc(O)cc2)C(=O)c2ccccc2C1=O,-0.7%,12.8%,7.94µM*,-21.7%,-0.9%
Cc1ccc(NC(=O)/C=C/c2ccc([N+](=O)[O-])s2)c(C)c1,?,10µM*,-14.7%,?,-1.0%

# Screens as filed in PubChem.
